Source: PMC12820563, “FoxP3 forms a head-to-head dimer in vivo and stabilizes its multimerization on adjacent microsatellites”
Whole data set: some 16,000 sequences, median “rpm ratio (pull-down/input)” near 0.94, cut for the highest 2% near 1.7. The entries come from a sample that favours the highest values as a whole.

target: T1, MBP-FoxP1dN (Mus musculus, UniProt P58462 326-579); assay: PD-seq (MBP pull-down with sequencing); 20 mM Tris-HCl pH 7.5, 100 mM NaCl, 1.5 mM MgCl2, 0.4 uM protein, 0.1 uM dsDNA library, 30 min, room temperature, amylose pull-down; high values mean tight binding; conditions: protein: recombinant; tags: His6-MBP; chain copies: 2; dsDNA, one strand shown
T1 sequence: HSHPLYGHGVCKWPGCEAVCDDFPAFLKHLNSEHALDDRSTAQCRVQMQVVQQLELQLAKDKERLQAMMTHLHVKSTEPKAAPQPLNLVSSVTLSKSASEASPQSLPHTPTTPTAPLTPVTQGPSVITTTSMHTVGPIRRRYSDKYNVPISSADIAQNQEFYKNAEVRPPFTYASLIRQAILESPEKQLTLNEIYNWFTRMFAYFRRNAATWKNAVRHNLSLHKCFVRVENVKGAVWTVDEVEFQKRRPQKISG
Procedure, shortened: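 Protein and DNA were mixed at 0.4 µM and 0.1 µM and held for 30 min at room temperature in Tris pH 7.5 buffer with NaCl and MgCl2; the protein was a His6-MBP-tagged, N-terminally truncated mouse FoxP3 or FoxP1 fragment from E. coli, and the DNA a Klenow-filled double-stranded degenerate library. Amylose resin captured the complexes, which were washed three times. Binding is read as reads-per-million enrichment of pull-down versus input after Illumina sequencing, with replicates pooled.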

Sequence | binding signal
GATGATTGTTCTCCCAGCTGATGAATTTCTGCATTCGAGTAAACAAATTTTCCTAATCTTTCTGTTCAAGCGCCATCTAC | 1.35 RPM ratio (pull-down/input)
GATGATTGTTCTCCCAGCTGATGAATTACTACTATCGAGTAAACAAATTTTCCTAATCTTTCTGTTCAAGCGCCATCTAC | 1.24 RPM ratio (pull-down/input)
GATGATTGTTCTCCCAGCTGATGAATTTTAGGTGTCGAGTAAACAAATTTTCCTAATCTTTCTGTTCAAGCGCCATCTAC | 0.902 RPM ratio (pull-down/input)
GATGATTGTTCTCCCAGCTGATGAATTTATCGCTTCGAGTAAACAAATTTTCCTAATCTTTCTGTTCAAGCGCCATCTAC | 1.1 RPM ratio (pull-down/input)
GATGATTGTTCTCCCAGCTGATGAATTTGCTCGATCGAGTAAACAAATTTTCCTAATCTTTCTGTTCAAGCGCCATCTAC | 0.994 RPM ratio (pull-down/input)
GATGATTGTTCTCCCAGCTGATGAATTTACTGTTTCGAGTAAACAAATTTTCCTAATCTTTCTGTTCAAGCGCCATCTAC | 1.35 RPM ratio (pull-down/input)
GATGATTGTTCTCCCAGCTGATGAATTCCAAGCGTCGAGTAAACAAATTTTCCTAATCTTTCTGTTCAAGCGCCATCTAC | 0.867 RPM ratio (pull-down/input)
GATGATTGTTCTCCCAGCTGATGAATTGGTGTTTTCGAGTAAACAAATTTTCCTAATCTTTCTGTTCAAGCGCCATCTAC | 2.65 RPM ratio (pull-down/input)
GATGATTGTTCTCCCAGCTGATGAATTGCTGTTATCGAGTAAACAAATTTTCCTAATCTTTCTGTTCAAGCGCCATCTAC | 1.85 RPM ratio (pull-down/input)
GATGATTGTTCTCCCAGCTGATGAATTGAGTGGCTCGAGTAAACAAATTTTCCTAATCTTTCTGTTCAAGCGCCATCTAC | 0.823 RPM ratio (pull-down/input)
GATGATTGTTCTCCCAGCTGATGAATTTTCACAATCGAGTAAACAAATTTTCCTAATCTTTCTGTTCAAGCGCCATCTAC | 1.29 RPM ratio (pull-down/input)
GATGATTGTTCTCCCAGCTGATGAATTGTTTGCGTCGAGTAAACAAATTTTCCTAATCTTTCTGTTCAAGCGCCATCTAC | 2.27 RPM ratio (pull-down/input)
GATGATTGTTCTCCCAGCTGATGAATTTTTATTCTCGAGTAAACAAATTTTCCTAATCTTTCTGTTCAAGCGCCATCTAC | 1.06 RPM ratio (pull-down/input)
GATGATTGTTCTCCCAGCTGATGAATTTTATAGGTCGAGTAAACAAATTTTCCTAATCTTTCTGTTCAAGCGCCATCTAC | 0.796 RPM ratio (pull-down/input)
GATGATTGTTCTCCCAGCTGATGAATTAGTTCGTTCGAGTAAACAAATTTTCCTAATCTTTCTGTTCAAGCGCCATCTAC | 0.937 RPM ratio (pull-down/input)
GATGATTGTTCTCCCAGCTGATGAATTAATGTTGTCGAGTAAACAAATTTTCCTAATCTTTCTGTTCAAGCGCCATCTAC | 2.64 RPM ratio (pull-down/input)
GATGATTGTTCTCCCAGCTGATGAATTGACATTATCGAGTAAACAAATTTTCCTAATCTTTCTGTTCAAGCGCCATCTAC | 1.5 RPM ratio (pull-down/input)
GATGATTGTTCTCCCAGCTGATGAATTTTATGTTTCGAGTAAACAAATTTTCCTAATCTTTCTGTTCAAGCGCCATCTAC | 1.19 RPM ratio (pull-down/input)
GATGATTGTTCTCCCAGCTGATGAATTGTACACATCGAGTAAACAAATTTTCCTAATCTTTCTGTTCAAGCGCCATCTAC | 2.11 RPM ratio (pull-down/input)
GATGATTGTTCTCCCAGCTGATGAATTGTGTAAATCGAGTAAACAAATTTTCCTAATCTTTCTGTTCAAGCGCCATCTAC | 1.59 RPM ratio (pull-down/input)

Sequence | binding signal
GATGATTGTTCTCCCAGCTGATGAATTAGTTAGTTCGAGTAAACAAATTTTCCTAATCTTTCTGTTCAAGCGCCATCTAC | 0.968 RPM ratio (pull-down/input)
GATGATTGTTCTCCCAGCTGATGAATTGATGATCTCGAGTAAACAAATTTTCCTAATCTTTCTGTTCAAGCGCCATCTAC | 0.99 RPM ratio (pull-down/input)
GATGATTGTTCTCCCAGCTGATGAATTATCTATATCGAGTAAACAAATTTTCCTAATCTTTCTGTTCAAGCGCCATCTAC | 1.14 RPM ratio (pull-down/input)
GATGATTGTTCTCCCAGCTGATGAATTGCAATTCTCGAGTAAACAAATTTTCCTAATCTTTCTGTTCAAGCGCCATCTAC | 1.38 RPM ratio (pull-down/input)
GATGATTGTTCTCCCAGCTGATGAATTACTTTATTCGAGTAAACAAATTTTCCTAATCTTTCTGTTCAAGCGCCATCTAC | 1.15 RPM ratio (pull-down/input)
GATGATTGTTCTCCCAGCTGATGAATTTAAAACATCGAGTAAACAAATTTTCCTAATCTTTCTGTTCAAGCGCCATCTAC | 1.37 RPM ratio (pull-down/input)
GATGATTGTTCTCCCAGCTGATGAATTCCTTTAGTCGAGTAAACAAATTTTCCTAATCTTTCTGTTCAAGCGCCATCTAC | 0.819 RPM ratio (pull-down/input)
GATGATTGTTCTCCCAGCTGATGAATTTTTTTACTCGAGTAAACAAATTTTCCTAATCTTTCTGTTCAAGCGCCATCTAC | 0.958 RPM ratio (pull-down/input)
GATGATTGTTCTCCCAGCTGATGAATTGTTTATCTCGAGTAAACAAATTTTCCTAATCTTTCTGTTCAAGCGCCATCTAC | 2.68 RPM ratio (pull-down/input)
GATGATTGTTCTCCCAGCTGATGAATTTCTGTAATCGAGTAAACAAATTTTCCTAATCTTTCTGTTCAAGCGCCATCTAC | 1.49 RPM ratio (pull-down/input)
GATGATTGTTCTCCCAGCTGATGAATTAAGATCTTCGAGTAAACAAATTTTCCTAATCTTTCTGTTCAAGCGCCATCTAC | 0.868 RPM ratio (pull-down/input)
GATGATTGTTCTCCCAGCTGATGAATTCCTATCTTCGAGTAAACAAATTTTCCTAATCTTTCTGTTCAAGCGCCATCTAC | 0.802 RPM ratio (pull-down/input)
GATGATTGTTCTCCCAGCTGATGAATTATGAGTCTCGAGTAAACAAATTTTCCTAATCTTTCTGTTCAAGCGCCATCTAC | 0.886 RPM ratio (pull-down/input)
GATGATTGTTCTCCCAGCTGATGAATTGTTTTCGTCGAGTAAACAAATTTTCCTAATCTTTCTGTTCAAGCGCCATCTAC | 2.02 RPM ratio (pull-down/input)
GATGATTGTTCTCCCAGCTGATGAATTTTACGTATCGAGTAAACAAATTTTCCTAATCTTTCTGTTCAAGCGCCATCTAC | 0.962 RPM ratio (pull-down/input)
GATGATTGTTCTCCCAGCTGATGAATTTTTGCTGTCGAGTAAACAAATTTTCCTAATCTTTCTGTTCAAGCGCCATCTAC | 1.59 RPM ratio (pull-down/input)
GATGATTGTTCTCCCAGCTGATGAATTAATTGTATCGAGTAAACAAATTTTCCTAATCTTTCTGTTCAAGCGCCATCTAC | 1.44 RPM ratio (pull-down/input)
GATGATTGTTCTCCCAGCTGATGAATTGTTTATGTCGAGTAAACAAATTTTCCTAATCTTTCTGTTCAAGCGCCATCTAC | 2.77 RPM ratio (pull-down/input)
GATGATTGTTCTCCCAGCTGATGAATTTTATATTTCGAGTAAACAAATTTTCCTAATCTTTCTGTTCAAGCGCCATCTAC | 1.07 RPM ratio (pull-down/input)
GATGATTGTTCTCCCAGCTGATGAATTTGTACCATCGAGTAAACAAATTTTCCTAATCTTTCTGTTCAAGCGCCATCTAC | 1.17 RPM ratio (pull-down/input)
